Source: PubChem BioAssay (Tox21)
Inconclusive results are not listed. The source made the active and inactive calls. Unless noted, the call rests on the fitted dose curve; in most records, active means well fitted curve in the direction sought with a large enough effect in the repeat runs; inconclusive means weak or mixed curves; inactive means no such curve, though single readings can be large; an effect the other way counts as inactive or inconclusive.

What was measured:
[1] = qHTS assay to identify small molecule antagonists of the thyroid receptor (TR) signaling pathway - cell viability counter screen (AID 743064); further: nearly all actives have a fitted effect of over 50% in size; further: potency means the concentration at half of the fitted maximal effect
Outline: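 Counter screen for cytotoxicity: compound plus T3 (1 nM final) on GH3.TRE-Luc cells, 23.5 h at 37 °C, then fluorescence viability readout with CellTiter-Fluor.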

[2] = qHTS assay to identify small molecule antagonists of the thyroid receptor (TR) signaling pathway (AID 743065); further: nearly all actives have a fitted effect of over 55% in size; further: potency means the concentration at half of the fitted maximal effect
Outline: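 GH3.TRE-Luc rat pituitary cells carrying two TR response elements driving luciferase were plated for 4 h, given compound plus 1 nM T3 (final), and incubated 23.5 h at 37 C. ONE-Glo luminescence measured reporter inhibition; CellTiter-Fluor fluorescence tracked cytotoxicity.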

[3] = system: thyroid hormone receptor (rat, GH3 cells); test: qHTS assay to identify small molecule agonists of the thyroid receptor (TR) signaling pathway (AID 743066; calls by dose curve)
[4] = target: Estrogen receptor (Homo sapiens) (UniProt P03372); test: qHTS assay to identify small molecule antagonists of the estrogen receptor alpha (ER-alpha) signaling pathway (AID 743069; active means well fitted curve in the direction sought with a large enough effect in the signal ratio in the repeat runs, not every such curve was filed as active; the % refers to the signal ratio)
Estrogen receptor (Homo sapiens), sequence (P03372 whole entry, looked up): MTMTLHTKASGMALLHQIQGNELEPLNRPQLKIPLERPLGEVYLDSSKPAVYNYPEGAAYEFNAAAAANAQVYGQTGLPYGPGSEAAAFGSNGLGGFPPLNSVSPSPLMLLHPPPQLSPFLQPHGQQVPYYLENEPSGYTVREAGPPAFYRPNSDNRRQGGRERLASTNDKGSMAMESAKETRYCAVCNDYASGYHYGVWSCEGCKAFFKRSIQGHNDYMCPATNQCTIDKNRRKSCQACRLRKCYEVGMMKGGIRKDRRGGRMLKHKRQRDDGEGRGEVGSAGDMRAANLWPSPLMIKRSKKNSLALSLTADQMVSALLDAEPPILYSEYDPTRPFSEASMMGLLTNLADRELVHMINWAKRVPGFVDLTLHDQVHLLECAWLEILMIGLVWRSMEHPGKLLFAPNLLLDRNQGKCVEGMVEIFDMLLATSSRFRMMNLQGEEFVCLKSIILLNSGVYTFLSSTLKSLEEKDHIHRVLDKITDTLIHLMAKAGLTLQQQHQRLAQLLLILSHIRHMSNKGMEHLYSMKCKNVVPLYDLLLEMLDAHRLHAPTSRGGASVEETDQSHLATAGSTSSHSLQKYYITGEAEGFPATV
Outline: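 Screening used a UAS-driven beta-lactamase reporter integrated into HEK293 cells expressing ER-alpha, stimulated with 17beta-estradiol alongside test compounds over 18 hr at 37C; signal came from LiveBLAzer B/G FRET fluorescence.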

[5] = qHTS assay to identify small molecule antagonists of the estrogen receptor alpha (ER-alpha) signaling pathway - cell viability counter screen (AID 743074; calls by dose curve; further: nearly all actives have a fitted effect of over 45% in size)
[6] = target: Estrogen receptor (Homo sapiens) (UniProt P03372); test: qHTS assay to identify small molecule agonists of the estrogen receptor alpha (ER-alpha) signaling pathway (AID 743075; calls by dose curve)
[7] = qHTS assay to identify small molecule antagonists of the estrogen receptor alpha (ER-alpha) signaling pathway using the BG1 cell line (AID 743080; calls by dose curve;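 further: BG1 cells stimulated with 17beta-estradiol alongside compound; nearly all actives have a fitted effect of over 25% in size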; further: potency means the concentration at half of the fitted maximal effect)
Outline: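 BG1-Luc-4E2 cells (endogenous full-length ER-alpha, 4xERE luciferase) hormone-starved 5 days in charcoal-stripped FBS, plated 4,000/well for 24 h, then compound plus 17beta-estradiol for 21.5 h at 37 C; ONE-Glo luminescence read.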

[8] = qHTS assay to identify small molecule antagonists of the estrogen receptor alpha (ER-alpha) signaling pathway using the BG1 cell line - cell viability counter screen (AID 743081);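 further: compound given together with 17beta-estradiol as the ER stimulus; nearly all actives have a fitted effect of over 45% in size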
[9] = target: Aromatase (Homo sapiens) (UniProt P11511); test: qHTS assay to identify aromatase inhibitors (AID 743083); further: nearly all actives have a fitted effect of over 55% in size
Aromatase (Homo sapiens), sequence (P11511 whole entry, looked up): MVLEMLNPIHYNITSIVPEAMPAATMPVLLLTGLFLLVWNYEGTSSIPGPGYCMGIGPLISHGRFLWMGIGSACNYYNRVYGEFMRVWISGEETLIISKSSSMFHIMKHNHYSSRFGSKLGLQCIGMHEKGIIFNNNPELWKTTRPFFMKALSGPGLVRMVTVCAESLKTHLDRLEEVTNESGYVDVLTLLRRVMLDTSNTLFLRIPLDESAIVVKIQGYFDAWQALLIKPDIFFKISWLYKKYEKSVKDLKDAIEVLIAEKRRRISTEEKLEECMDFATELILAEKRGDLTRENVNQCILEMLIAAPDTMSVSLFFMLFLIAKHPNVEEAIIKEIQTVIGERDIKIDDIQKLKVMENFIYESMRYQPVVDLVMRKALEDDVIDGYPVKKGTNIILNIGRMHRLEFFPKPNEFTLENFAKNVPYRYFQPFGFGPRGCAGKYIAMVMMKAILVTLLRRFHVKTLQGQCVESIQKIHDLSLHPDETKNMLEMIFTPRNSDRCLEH

[10] = qHTS assay to identify aromatase inhibitors - cell viability counter screen (AID 743084);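 further: cells stimulated with testosterone during compound exposure; nearly all actives have a fitted effect of over 55% in size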
[11] = target: Aryl hydrocarbon receptor (Homo sapiens) (UniProt P35869); test: qHTS assay to identify small molecule that activate the aryl hydrocarbon receptor (AhR) signaling pathway (AID 743085); further: nearly all actives have a fitted effect of over 15% in size; further: potency means the concentration at half of the fitted maximal effect;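 on activation: HG2L7.5c1 human HepG2 liver cells with stably integrated DRE-driven firefly reporter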
Aryl hydrocarbon receptor (Homo sapiens), sequence (P35869 whole entry, looked up): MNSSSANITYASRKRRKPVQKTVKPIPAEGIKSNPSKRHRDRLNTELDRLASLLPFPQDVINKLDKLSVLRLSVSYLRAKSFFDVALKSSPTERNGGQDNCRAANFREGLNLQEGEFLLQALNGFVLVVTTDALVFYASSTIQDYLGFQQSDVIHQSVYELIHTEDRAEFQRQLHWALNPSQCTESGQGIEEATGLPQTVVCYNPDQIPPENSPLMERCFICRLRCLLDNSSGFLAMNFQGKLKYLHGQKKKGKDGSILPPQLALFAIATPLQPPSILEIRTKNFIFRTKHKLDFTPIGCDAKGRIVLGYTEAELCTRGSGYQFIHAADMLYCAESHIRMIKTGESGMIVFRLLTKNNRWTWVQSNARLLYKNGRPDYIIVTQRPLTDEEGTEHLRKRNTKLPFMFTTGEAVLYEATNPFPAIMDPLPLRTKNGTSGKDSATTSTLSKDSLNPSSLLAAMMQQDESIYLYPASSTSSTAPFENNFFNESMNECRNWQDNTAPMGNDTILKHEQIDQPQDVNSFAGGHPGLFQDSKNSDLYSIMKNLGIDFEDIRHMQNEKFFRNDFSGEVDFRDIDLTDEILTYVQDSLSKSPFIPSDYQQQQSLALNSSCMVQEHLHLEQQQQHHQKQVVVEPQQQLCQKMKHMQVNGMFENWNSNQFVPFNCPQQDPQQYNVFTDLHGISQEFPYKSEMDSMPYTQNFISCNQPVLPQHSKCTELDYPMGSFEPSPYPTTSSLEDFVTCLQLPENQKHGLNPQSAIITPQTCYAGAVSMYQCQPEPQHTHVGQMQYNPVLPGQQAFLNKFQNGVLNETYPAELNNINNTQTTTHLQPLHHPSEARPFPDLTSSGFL
Outline: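 Measured in HG2L7.5c1 cells: CellTiter-Fluor signal (30 min incubation, 37C) for viability, then luciferase luminescence (30 min, room temperature). Compound contact time was 24 h at 37C, following a 5 h pre-incubation.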

[12] = qHTS assay to identify small molecule that activate the aryl hydrocarbon receptor (AhR) signaling pathway - cell viability counter screen (AID 743086);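 further: HepG2 liver cells carrying the AhR DRE luciferase reporter; nearly all actives have a fitted effect of over 45% in size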
Outline: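 HepG2-AhR-luc (HG2L7.5c1) cells, 4000/well, were preincubated 5 h at 37C, exposed to compound in qHTS format for 24 hr at 37C, then given CellTiter-Fluor for 30 min; viability was read as fluorescence in the reporter wells.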

[13] = target: Peroxisome proliferator-activated receptor gamma (Homo sapiens) (UniProt P37231); test: qHTS assay to identify small molecule agonists of the peroxisome proliferator-activated receptor gamma (PPARg) signaling pathway (AID 743094; active means well fitted activation curve with a large enough effect in the signal ratio in the repeat runs, not every such curve was filed as active; the % refers to the signal ratio)
Peroxisome proliferator-activated receptor gamma (Homo sapiens), sequence (P37231 whole entry, looked up): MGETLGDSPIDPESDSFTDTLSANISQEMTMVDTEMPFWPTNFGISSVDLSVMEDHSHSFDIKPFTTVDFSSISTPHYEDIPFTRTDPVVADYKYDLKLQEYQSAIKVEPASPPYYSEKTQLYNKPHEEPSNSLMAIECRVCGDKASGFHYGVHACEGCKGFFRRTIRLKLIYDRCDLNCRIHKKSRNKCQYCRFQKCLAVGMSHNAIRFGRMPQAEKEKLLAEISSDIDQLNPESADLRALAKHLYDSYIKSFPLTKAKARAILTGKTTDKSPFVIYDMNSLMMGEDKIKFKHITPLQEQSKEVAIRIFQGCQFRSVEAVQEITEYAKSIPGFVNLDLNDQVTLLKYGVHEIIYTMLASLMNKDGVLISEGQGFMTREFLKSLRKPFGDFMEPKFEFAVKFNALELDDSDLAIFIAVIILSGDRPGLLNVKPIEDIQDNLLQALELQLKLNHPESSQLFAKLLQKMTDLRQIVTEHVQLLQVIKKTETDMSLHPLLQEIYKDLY
Outline: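 HEK293H PPARg-bla cells, 5 h settle at 37C/5% CO2; compound (DMSO) 17 h, 37C; B/G FRET substrate 1 h RT; fluorescence intensity read-out. qHTS format.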

[14] = target: Peroxisome proliferator-activated receptor gamma (Homo sapiens) (UniProt P37231); test: qHTS assay to identify small molecule antagonists of the peroxisome proliferator-activated receptor gamma (PPARg) signaling pathway (AID 743191; calls by dose curve; further: nearly all actives have a fitted effect of over 30% in size)
Outline: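 GeneBLAzer PPARg UAS-bla HEK293H cells carrying a UAS-driven beta-lactamase reporter were plated at 3000 cells/well, preincubated 5 h at 37C, then given compound for 17 h at 37C; LiveBLAzer B/G FRET substrate was read after 1 h at room temperature.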

[15] = qHTS assay to identify small molecule antagonists of the peroxisome proliferator-activated receptor gamma (PPARg) signaling pathway - cell viability counter screen (AID 743194); settings: Potency: co-treated with 50 nM rosiglitazone; further: nearly all actives have a fitted effect of over 55% in size
Outline: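 PPARg-UAS-bla HEK293H cells were plated, rested 5 h at 37 C, then treated with compounds plus rosiglitazone (50 nM final) for 17 h at 37 C; viability was then read by CellTiter-Glo luminescence after 30 min at room temperature.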

[16] = qHTS assay for small molecule agonists of the antioxidant response element (ARE) signaling pathway (AID 743202; active means well fitted activation curve with a large enough effect in the signal ratio in the repeat runs, not every such curve was filed as active; the % refers to the signal ratio; further: potency means the concentration at half of the fitted maximal effect)
Outline: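 Steps: seed ARE-bla HepG2 cells (2,000/well); incubate 5 h at 37 C; add compounds by pin tool; incubate 16 h at 37 C; add FRET substrate; read fluorescence after 2 h at RT.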

[17] = qHTS assay for small molecule agonists of the antioxidant response element (ARE) signaling pathway - cell viability counter screen (AID 743203; calls by dose curve; further: nearly all actives have a fitted effect of over 55% in size)
Outline: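 Luminescence read-out (CellTiter-Glo, 30 min at room temperature) measured cell viability in the same wells as the ARE beta-lactamase reporter. HepG2 ARE-bla cells were treated with compounds for 16 hrs at 37C/5% CO2.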

[18] = qHTS assay for small molecule activators of the heat shock response signaling pathway (AID 743210; active means well fitted activation curve with a large enough effect in the signal ratio in the repeat runs, with a control signal flat, not every such curve was filed as active; the % refers to the signal ratio;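 further: HeLa cells with beta-lactamase reporter driven by heat shock elements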)
Outline: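 Activation of heat shock element-controlled beta-lactamase expression is measured in HeLa cells by LiveBLAzer FRET fluorescence, with compound exposure lasting 5 h at 37 C and substrate loading 2.5 h at room temperature.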

[19] = target: Estrogen receptor (Homo sapiens) (UniProt P03372); test: qHTS assay to identify small molecule agonists of the estrogen receptor alpha (ER-alpha) signaling pathway using the BG1 cell line (AID 743079); settings: BG1Luc4E2 cells, ERE-luciferase agonist, 22 h; at 70.3 µM (top of the series); further: nearly all actives have a fitted effect of over 20% in size
[20] = qHTS assay for small molecule activators of the heat shock response signaling pathway - cell viability counter screen (AID 743209); further: nearly all actives have a fitted effect of over 50% in size
Outline: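 HSE-bla HeLa; 1500 cells/well; overnight 37 C, 5% CO2; compound 5 h 37 C; LiveBLAzer B/G substrate 2.5 h RT; CellTiter-Glo 30 min RT; luminescence.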
On the % scale 0 is the no-effect control and ±100 the full control effect.

NC(=O)c1cc([N+](=O)[O-])cc([N+](=O)[O-])c1
inactive: Potency [1] | Potency [2] | Potency [3] | Potency [4] | outcome [5] | Potency [6] | Potency [7] | Potency [8] | Potency [9] | Potency [10] | Potency [11] | outcome [12] | outcome [13] | Potency [14] | Potency [15] | Potency [17] | outcome [18]
active: Potency [16] 23.7 µM

Nc1cc(Cl)ccc1O
active: Potency [1] 23.5 µM | Potency [2] 59.1 µM | Potency [7] 7.45 µM | Potency [11] 29.6 µM
inactive: Potency [3] | Potency [4] | Potency [6] | activation [19] -2.11% | Potency [8] | Potency [9] | Potency [10] | outcome [12] | Potency [17] | outcome [18]

NC(=O)O
inactive: Potency [1] | Potency [2] | Potency [3] | Potency [4] | outcome [5] | Potency [6] | activation [19] -5.63% | Potency [7] | Potency [8] | Potency [9] | Potency [10] | Potency [11] | outcome [12] | Potency [15] | Potency [17] | Potency [20] | outcome [18]

Cc1ncsc1CCCl
inactive: Potency [1] | Potency [2] | Potency [3] | Potency [4] | outcome [5] | Potency [6] | activation [19] 1.72% | Potency [7] | Potency [9] | Potency [10] | Potency [11] | outcome [12] | outcome [13] | Potency [16] | Potency [17] | Potency [20]

O=C1c2ccccc2C(=O)c2ccccc21
inactive: Potency [1] | Potency [2] | Potency [3] | Potency [4] | outcome [5] | Potency [6] | Potency [9] | Potency [10] | Potency [11] | outcome [12] | outcome [13] | Potency [14] | Potency [15] | Potency [16] | Potency [17] | outcome [18]

CC1CCCCC1NC(=O)Nc1ccccc1 (stereo unspecified)
inactive: Potency [1] | Potency [2] | Potency [3] | Potency [4] | outcome [5] | Potency [6] | Potency [8] | Potency [9] | Potency [10] | Potency [11] | outcome [12] | outcome [13] | Potency [15] | Potency [16] | Potency [17] | Potency [20] | outcome [18]

O=[N+]([O-])c1cc(Cl)c(Cl)c(Cl)c1
inactive: Potency [1] | Potency [2] | Potency [3] | Potency [4] | outcome [5] | Potency [6] | activation [19] 9.06% | Potency [7] | Potency [8] | Potency [9] | Potency [11] | outcome [12] | outcome [13] | Potency [15] | Potency [17] | outcome [18]

O=C1OC(c2ccc(O)c(S(=O)(=O)O)c2)(c2ccc(O)c(S(=O)(=O)O)c2)c2c(Br)c(Br)c(Br)c(Br)c21
inactive: Potency [1] | Potency [2] | Potency [3] | Potency [4] | outcome [5] | Potency [6] | activation [19] -0.304% | Potency [7] | Potency [9] | Potency [10] | Potency [11] | outcome [12] | outcome [13] | Potency [14] | Potency [15] | Potency [17] | outcome [18]
